Calls of active or inactive are those of the source.
Assays:
[1] = tested on: PRMT1 (protein arginine N-methyltransferase 1); experiment: PRMT1 binders on small-molecule microarrays, primary screen, biochemical, small-molecule microarray, 635 nm fluorescence (AID 1088); conditions: small-molecule microarray binding, higher = more signal;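 also: binding of Prmt1 protein to compounds spotted on small-molecule microarray slides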
[2] = yeast growth modulation, basal conditions, primary screen, YJM789 clinical isolate, OD600, 24 h (AID 1089);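 also: growth of clinical yeast isolate S. cerevisiae YJM 789 seeded 1000 cells per well; test concentration not given here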; conditions: S. cerevisiae YJM789 growth, higher = more signal, called active from +8 up or from −8 down
[3] = fission yeast growth modulation, primary screen, strain 972, OD600, 24 h, no modulator (AID 1090);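 also: basal condition with compound alone and no growth modifier present; test concentration not given here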; conditions: S. pombe 972 growth, higher = more signal, called active from +8 up or from −8 down
[4] = S. cerevisiae growth modulation with rapamycin, primary screen, strain BY4716, OD600, 96 h (AID 1091); conditions: higher = more signal, called active from +8 up or from −8 down; also: test concentration not given here
[5] = target: Torsin-1A-interacting protein 2 (Homo sapiens) (UniProt Q8NFQ8); experiment: LULL1 binders on small-molecule microarray, primary screen, cell lysate, human LULL1 lysate, 635/667 nm fluorescence (AID 1092); conditions: hLULL1 lysate binding, 635 nm fluorescence, higher = more signal;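 also: probe is lysate of COS7 cells overexpressing human LULL1; score merges per-feature 667 nm fluorescence with signal-to-noise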
[6] = E. coli growth modulation, two-sided OD650, primary screen, E. coli filamentation project, strain DRC41, 24 h (AID 1093); conditions: OD650, 24 h, higher = more signal, called active from +8 up or from −8 down;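 also: MC1000 strain lacking acrAB efflux and sulA so SOS filamentation is blocked; test concentration not given here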
[7] = small-molecule microarray binders of probe aLefty2, primary screen, biochemical, biotinylated probe, 635/667 nm fluorescence (AID 1094); conditions: higher = more signal;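 also: score merges spot fluorescence near 667 nm with spot signal-to-noise ratio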
[8] = tested on: Noggin (protein binding on small-molecule microarray); experiment: Noggin binders on small-molecule microarray, primary screen, biochemical, 635/667 nm fluorescence (AID 1095); conditions: 635 nm fluorescence, higher = more signal;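 also: score merges 667 nm feature fluorescence with signal to noise over triplicate slides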
[9] = target: Neurogenic locus notch homolog protein 3 (Homo sapiens) (UniProt Q9UM47); experiment: NOTCH3 binders on small-molecule microarray, primary screen, biochemical, 635/667 nm fluorescence (AID 1096); conditions: NOTCH3 binding, 635 nm fluorescence, higher = more signal
[10] = small-molecule microarray binders of probe aEGFR, primary screen, biochemical, biotinylated probe, 635/667 nm fluorescence (AID 1097); conditions: higher = more signal;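 also: probe is a biotinylated anti-EGFR antibody binding compounds printed on slides; score combines fluorescence near 667 nm and signal to noise of each spot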

Chain of Torsin-1A-interacting protein 2 (Homo sapiens) (Q8NFQ8 whole entry, looked up): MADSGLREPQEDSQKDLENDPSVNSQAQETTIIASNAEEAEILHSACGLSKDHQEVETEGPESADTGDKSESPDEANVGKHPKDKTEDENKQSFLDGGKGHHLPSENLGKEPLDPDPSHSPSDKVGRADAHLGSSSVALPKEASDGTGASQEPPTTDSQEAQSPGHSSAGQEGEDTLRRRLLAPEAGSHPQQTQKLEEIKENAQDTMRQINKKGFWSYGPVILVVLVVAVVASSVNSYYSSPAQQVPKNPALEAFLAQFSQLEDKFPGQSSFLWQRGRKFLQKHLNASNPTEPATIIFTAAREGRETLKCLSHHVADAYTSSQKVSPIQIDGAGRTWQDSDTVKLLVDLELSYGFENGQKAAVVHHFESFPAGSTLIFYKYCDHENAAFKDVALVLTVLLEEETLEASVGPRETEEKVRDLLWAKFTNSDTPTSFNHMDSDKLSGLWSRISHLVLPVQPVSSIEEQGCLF
Chain of Neurogenic locus notch homolog protein 3 (Homo sapiens) (Q9UM47 whole entry, looked up): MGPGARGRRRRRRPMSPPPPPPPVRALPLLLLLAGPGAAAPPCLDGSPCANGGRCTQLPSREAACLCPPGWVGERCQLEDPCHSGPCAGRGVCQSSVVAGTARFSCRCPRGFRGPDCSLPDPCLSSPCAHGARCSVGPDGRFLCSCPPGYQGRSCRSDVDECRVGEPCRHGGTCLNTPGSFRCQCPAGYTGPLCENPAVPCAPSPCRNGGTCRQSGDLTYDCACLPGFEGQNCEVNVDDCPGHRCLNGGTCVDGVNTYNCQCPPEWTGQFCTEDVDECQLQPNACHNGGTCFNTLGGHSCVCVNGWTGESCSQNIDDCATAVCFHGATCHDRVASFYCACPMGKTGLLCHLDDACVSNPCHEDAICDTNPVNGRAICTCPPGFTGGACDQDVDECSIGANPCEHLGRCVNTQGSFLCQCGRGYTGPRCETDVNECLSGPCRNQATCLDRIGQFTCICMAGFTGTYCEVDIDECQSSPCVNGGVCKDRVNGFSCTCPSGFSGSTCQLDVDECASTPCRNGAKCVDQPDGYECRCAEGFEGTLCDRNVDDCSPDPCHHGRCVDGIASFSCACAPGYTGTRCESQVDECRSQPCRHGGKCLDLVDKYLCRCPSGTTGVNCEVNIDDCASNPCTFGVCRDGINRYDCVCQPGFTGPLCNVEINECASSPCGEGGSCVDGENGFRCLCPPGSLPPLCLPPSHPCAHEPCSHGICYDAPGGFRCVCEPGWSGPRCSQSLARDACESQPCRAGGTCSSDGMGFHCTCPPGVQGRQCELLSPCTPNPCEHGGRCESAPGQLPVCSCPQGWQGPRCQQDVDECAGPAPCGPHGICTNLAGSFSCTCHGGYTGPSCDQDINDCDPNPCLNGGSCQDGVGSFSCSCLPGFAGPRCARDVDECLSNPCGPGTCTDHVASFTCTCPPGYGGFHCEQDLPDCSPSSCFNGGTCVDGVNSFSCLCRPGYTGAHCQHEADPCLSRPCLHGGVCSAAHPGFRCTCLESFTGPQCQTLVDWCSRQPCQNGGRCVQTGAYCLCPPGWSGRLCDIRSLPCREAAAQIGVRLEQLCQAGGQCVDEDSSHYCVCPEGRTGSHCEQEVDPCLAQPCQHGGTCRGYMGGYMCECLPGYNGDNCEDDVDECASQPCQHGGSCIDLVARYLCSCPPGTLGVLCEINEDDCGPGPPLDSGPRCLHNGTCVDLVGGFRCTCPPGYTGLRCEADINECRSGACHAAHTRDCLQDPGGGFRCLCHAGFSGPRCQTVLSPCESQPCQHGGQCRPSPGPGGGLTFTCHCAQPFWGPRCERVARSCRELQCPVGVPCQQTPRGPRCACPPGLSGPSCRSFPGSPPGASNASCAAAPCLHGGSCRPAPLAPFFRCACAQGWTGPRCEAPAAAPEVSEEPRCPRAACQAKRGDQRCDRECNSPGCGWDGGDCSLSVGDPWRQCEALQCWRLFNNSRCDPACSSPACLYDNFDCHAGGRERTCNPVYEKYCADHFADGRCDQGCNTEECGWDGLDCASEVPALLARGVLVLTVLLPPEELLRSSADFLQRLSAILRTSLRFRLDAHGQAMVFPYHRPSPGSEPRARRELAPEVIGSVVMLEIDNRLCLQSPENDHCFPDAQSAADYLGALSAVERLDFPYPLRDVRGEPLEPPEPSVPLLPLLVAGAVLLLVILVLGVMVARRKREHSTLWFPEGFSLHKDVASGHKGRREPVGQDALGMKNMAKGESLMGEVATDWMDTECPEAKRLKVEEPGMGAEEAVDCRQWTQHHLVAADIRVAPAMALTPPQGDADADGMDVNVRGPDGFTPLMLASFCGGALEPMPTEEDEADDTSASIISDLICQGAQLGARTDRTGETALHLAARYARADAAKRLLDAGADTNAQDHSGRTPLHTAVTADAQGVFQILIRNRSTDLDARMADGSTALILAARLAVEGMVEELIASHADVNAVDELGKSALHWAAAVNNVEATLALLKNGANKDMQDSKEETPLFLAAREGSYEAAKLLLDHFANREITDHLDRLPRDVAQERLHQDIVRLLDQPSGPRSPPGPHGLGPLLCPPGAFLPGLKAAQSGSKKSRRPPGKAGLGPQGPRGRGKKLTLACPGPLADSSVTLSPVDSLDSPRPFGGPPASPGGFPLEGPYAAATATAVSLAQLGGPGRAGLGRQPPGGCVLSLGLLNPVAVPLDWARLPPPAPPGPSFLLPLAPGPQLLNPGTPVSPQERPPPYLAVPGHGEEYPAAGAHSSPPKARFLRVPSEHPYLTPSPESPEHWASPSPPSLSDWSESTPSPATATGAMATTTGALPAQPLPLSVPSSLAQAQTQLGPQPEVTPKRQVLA

| Structure (SMILES) | composite z-score [1] | z-score [2] | z-score [3] | z-score [4] | composite z-score [5] | z-score [6] | composite z-score [7] | composite z-score [8] | composite z-score [9] | composite z-score [10] |
| --- | --- | --- | --- | --- | --- | --- | --- | --- | --- | --- |
| C=CCNC(=O)[C@H]1[C@@H]2C(=O)O[C@@H](c3ccccc3)[C@@H](c3ccccc3)N2[C@@H](c2ccccc2OCCO)[C@]12C(=O)Nc1ccc(C#CC3=CCCCC3)cc12 | 1.55 | 2.06 (inactive) | -1.27 (inactive) | 4.78 (inactive) | 2.58 | 1.25 (inactive) | -0.117 | 1.23 | 1.1 | -0.0108 |
| CC(C)C[C@@H]1NC(=O)[C@@H]2C[C@H](C(=O)NCCCCCN)[C@H](c3cccc(OCCO)c3)N2C1=O | 1.3 | -4.39 (inactive) | -0.894 (inactive) | -1.13 (inactive) | 2.73 | 0.758 (inactive) | 0.215 | 0.359 | 0.244 | -0.0549 |
| COc1ccc(CCNC(=O)[C@@H]2c3ccccc3C(=O)N(C3Cc4ccccc4C3)[C@H]2c2ccc(CO)cc2)cc1 | 1.34 | 0.629 (inactive) | 0.0128 (inactive) | 0.332 (inactive) | 1.75 | -0.141 (inactive) | 0.0349 | -0.155 | -0.145 | -0.0624 |
| CCCCCN1CC=CC23O[C@@H]4/C=C\CCCOC(=O)C4[C@H]2C(=O)N(C(CO)C(C)C)[C@@H]3C1=O (stereo not given in full) | 0.0207 | -0.215 (inactive) | -0.84 (inactive) | -0.809 (inactive) | 0.868 | 1.65 (inactive) | -0.124 | 0.0296 | 0.243 | -0.201 |
| COCCCNC(=O)[C@@]1(Cc2ccccc2)N=C(c2ccc(OCCCO)cc2)O[C@H]1c1ccccc1 | 1.42 | -1.69 (inactive) | -0.475 (inactive) | -1.74 (inactive) | 3.36 | 0.474 (inactive) | 0.355 | -0.416 | 0.6 | 0.265 |
| CC(C)(C)C(=O)N[C@@H](c1ccc(Cl)cc1)[C@]1(C)C[C@H]1C1CCCCC1 | 1.05 | 0.553 (inactive) | 0.613 (inactive) | -0.104 (inactive) | 3.61 | -0.21 (inactive) | 0.43 | -0.486 | 1.05 | 0.106 |
| COc1ccc(CCN2C(=O)[C@@]3(Cc4ccccc42)c2ccccc2C(=O)N(Cc2ccccc2C(F)(F)F)[C@H]3c2ccc(CO)cc2)cc1 | 0.67 | 0.276 (inactive) | -0.414 (inactive) | -1.68 (inactive) | 0.568 | -2.33 (inactive) | 0.0077 | 0.451 | -0.39 | -0.276 |
| COC(=O)[C@@]1(Cc2ccc(F)cc2)[C@H]2c3cc(C(=O)N4CCCC4)n(Cc4ccc(C)o4)c3C[C@H]2CN1C(=O)c1ccccc1 | 0.812 | -0.849 (inactive) | -0.0545 (inactive) | 0.0836 (inactive) | 2.88 | -0.673 (inactive) | 0.381 | 1.2 | 0.556 | 0.277 |
| COc1ccc([Si](C)(C)[C@H]2[C@H](CC(=O)N3CCC[C@H]3CO)O[C@@]3(C(=O)N(Cc4cccc(N5C(=O)c6cccc7cccc5c67)c4)c4ccccc43)[C@@H]2C)cc1 | 1.56 | -0.0977 (inactive) | 0.696 (inactive) | -0.15 (inactive) | 2.08 | -0.0831 (inactive) | 0.031 | 1.57 | 1.05 | -0.0549 |
| C=C(CCCC)C(=O)CC[C@H](OC(C)=O)c1cccc(OCCO)c1 | 0.554 | 0.292 (inactive) | -1.84 (inactive) | -0.303 (inactive) | -0.348 | 0.787 (inactive) | -0.215 | -0.848 | -0.216 | -0.363 |
| O=C1OCCC/C=C\[C@H]2OC34C=CCN(Cn5nnc6ccccc65)C(=O)[C@H]3N(CCO)C(=O)[C@@H]4C12 (stereo not given in full) | -0.614 | 0.744 (inactive) | -0.0999 (inactive) | -0.277 (inactive) | 1.41 | 2.83 (inactive) | 0.478 | -0.708 | -0.571 | -0.0015 |
| COc1ccc(C#Cc2ccc3c(c2)[C@]2(C(=O)N3)[C@H](c3ccccc3OCCO)N3[C@H](c4ccccc4)[C@H](c4ccccc4)OC(=O)[C@H]3[C@@H]2C(=O)O)cc1 | 1.54 | 3.22 (inactive) | 1.13 (inactive) | 0.629 (inactive) | 3.09 | 0.0706 (inactive) | 0.111 | 1.11 | 1.03 | 0.122 |
| Cc1ccc(C(C)CC(O)C2C=CC3C(=O)N(C)C(=O)C3N2NC(=O)OC(C)(C)C)o1 (stereo not given) | 1.42 | 0.309 (inactive) | -0.63 (inactive) | 0.101 (inactive) | 3 | -0.615 (inactive) | 0.0682 | 0.68 | 1.06 | 0.0681 |
| COCCOC(=O)N1C(=O)[C@@]2(c3ccccc31)[C@H](c1ccc(O)cc1)N1[C@H](c3ccccc3)[C@H](c3ccccc3)OC(=O)[C@H]1[C@@H]2C(=O)NC[C@H](O)c1ccccc1 | 1.51 | 0.385 (inactive) | -0.238 (inactive) | 2.73 (inactive) | 2.98 | 0.505 (inactive) | -0.23 | 0.399 | 0.669 | -0.165 |
| C=CC[C@]1(C(=O)NCCCOC)N=C(c2ccc(OCCCO)cc2)O[C@H]1c1ccccc1N=[N+]=[N-] | 1.55 | -0.707 (inactive) | -0.688 (inactive) | 1.47 (inactive) | 3.48 | 0.421 (inactive) | 0.0482 | 0.444 | 0.935 | -0.265 |
| COc1ccc([Si](C)(C)[C@@H]2[C@@H](CC(=O)N3Cc4ccccc4C[C@H]3CO)O[C@]3(C(=O)N(C)c4c(Br)cc(C)cc43)[C@H]2C)cc1 | 1.54 | -0.069 (inactive) | 1.2 (inactive) | 2.03 (inactive) | 1.84 | 0.064 (inactive) | -0.174 | 1.55 | 1.12 | -0.0409 |
| CC(C)(C)OC(=O)CC[C@]1(C(=O)O)N=C(c2ccc(OCCCO)cc2)O[C@H]1c1ccccc1N=[N+]=[N-] | 0.938 | 0.0071 (inactive) | 0.179 (inactive) | -0.668 (inactive) | 3 | -0.0096 (inactive) | 1.1 | 0.189 | 0.41 | 0.285 |
| O=C1OCCC/C=C\[C@H]2OC34C=CCN(Cn5nnc6ccccc65)C(=O)[C@H]3N(CCCCCCO)C(=O)[C@@H]4C12 (stereo not given in full) | 0.827 | -3.24 (inactive) | -0.0541 (inactive) | -1.28 (inactive) | 3.5 | 2.87 (inactive) | -0.181 | -0.272 | -0.269 | -0.224 |
| C=CCOC(=O)[C@H]1[C@@H]2C(=O)O[C@@H](c3ccccc3)[C@@H](c3ccccc3)N2[C@@H](c2ccc(OCCOC(=O)[C@@H]3C[C@@H]4C(=O)N5CCC[C@H]5C(=O)N4[C@@H]3c3cccc(OCCO)c3)cc2)[C@]12C(=O)Nc1ccccc12 | 1.53 | 1.06 (inactive) | 0.983 (inactive) | 2.72 (inactive) | 2.64 | 0.0706 (inactive) | 0.108 | 0.98 | 1.13 | 0.0617 |
| CCOC(=O)C1=CCC(c2ccccc2)N(S(=O)(=O)CC[Si](C)(C)C)C1 (stereo not given) | -0.0595 | -0.465 (inactive) | 0.178 (inactive) | 2.78 (inactive) | 0.0058 | 0.185 (inactive) | -0.235 | -0.288 | -0.822 | -0.334 |
| C=CCN1C(=O)[C@@]2(O[C@@H](CCO)[C@H]([Si](C)(C)c3ccc(OC)cc3)[C@H]2C)c2cc(NC(=O)c3ccc(OC)cc3)ccc21 | 1.54 | 0.411 (inactive) | -2.29 (inactive) | 1.02 (inactive) | 0.821 | 0.702 (inactive) | -0.0977 | 1.37 | 0.861 | -0.159 |
| C=CCN1C(=O)[C@]2(O[C@H](CCO)[C@@H]([Si](C)(C)c3ccc(OC)cc3)[C@@H]2C)c2cc(N3CCCCC3=O)ccc21 | 1.54 | -0.242 (inactive) | 0.413 (inactive) | 2.23 (inactive) | 2.37 | 1.27 (inactive) | -0.106 | 1.06 | 1.14 | 0.048 |
